From PubChem BioAssay (Tox21)
Results filed as inconclusive are left out. Calls of active or inactive are those of the source. Unless noted, calls come from the whole dose curve; as a rule, active = well fitted curve in the direction sought with a large enough effect in the repeat runs; inconclusive = weak or mixed curves; inactive = no such curve, though single readings can be large; an effect the other way counts as inactive or inconclusive.

Key:
[1] = target: Retinoic acid receptor RXR-alpha (Homo sapiens) (UniProt P19793); assay: qHTS assay to identify small molecule agonists of the RXR signaling pathway (AID 1159527; calls by dose curve; note: nearly all actives have a fitted effect of over 35% in size; note: potency is the fitted concentration of half-maximal effect); details: HEK293T RXRa-UAS-bla, beta-lactamase ratio, 16 h; series mostly up to 76.8 µM
Sequence of Retinoic acid receptor RXR-alpha (Homo sapiens) (P19793 whole entry, looked up): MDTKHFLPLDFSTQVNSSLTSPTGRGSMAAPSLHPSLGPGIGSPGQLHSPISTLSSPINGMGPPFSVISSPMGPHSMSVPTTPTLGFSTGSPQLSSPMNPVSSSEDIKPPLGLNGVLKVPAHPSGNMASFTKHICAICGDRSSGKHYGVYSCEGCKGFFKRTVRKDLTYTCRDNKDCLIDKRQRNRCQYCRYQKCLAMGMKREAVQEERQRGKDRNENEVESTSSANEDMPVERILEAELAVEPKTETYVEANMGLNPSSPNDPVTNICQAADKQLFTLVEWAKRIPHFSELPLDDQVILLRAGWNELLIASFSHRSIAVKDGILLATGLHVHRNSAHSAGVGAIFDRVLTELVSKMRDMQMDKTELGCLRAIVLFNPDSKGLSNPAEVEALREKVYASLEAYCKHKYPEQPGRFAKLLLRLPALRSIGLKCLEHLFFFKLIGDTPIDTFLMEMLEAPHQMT
Procedure, shortened: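 16 hr incubation of compound-treated RXR-alpha-UAS-bla HEK 293T cells (2% charcoal-stripped FBS, 37 C) preceded a 2 hr room-temperature LiveBLAzer FRET substrate step and blue/green fluorescence measurement.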

[2] = qHTS assay to identify small molecule agonists of the RXR signaling pathway - cell viability counter screen (AID 1159529); details: RXR-alpha-bla HEK293T viability, CellTiter-Glo, 16 h; series mostly up to 76.8 µM;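 note: HEK 293T cells carrying an RXR-alpha UAS beta-lactamase reporter; nearly all actives have a fitted effect of over 50% in size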
Procedure, shortened: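 In this parallel viability measure, GeneBLAzer RXR-alpha HEK 293T cells (2% charcoal-stripped FBS) were given a 5 hr preincubation, treated with compounds 16 hr at 37 C, and read by CellTiter-Glo luminescence.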

[3] = qHTS assay to identify small molecule antagonists of the retinoid acid receptor (RAR) signaling pathway - cell viability counter screen (AID 1159551); details: C3RL4 cells viability, ATP luminescence (CellTiter-Glo), 6 h; series mostly up to 92.4 µM; note: nearly all actives have a fitted effect of over 35% in size
Procedure, shortened: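 Cells (C3RL4) are plated, incubated overnight, dosed with compound in DMSO, then given retinol at 1 uM final. After 6 h at 37 C, CellTiter-Glo is added and luminescence read following 30 min at room temperature.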

[4] = qHTS assay to identify small molecule antagonists of the retinoic acid receptor (RAR) signaling pathway (AID 1159552; note: nearly all actives have a fitted effect of over 50% in size); details: C3RL4 RARE luciferase reporter, retinol-stimulated, 6 h; series mostly up to 92.4 µM
Procedure, shortened: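 C3RL4 RARE-luc cells, overnight plating; retinol 1 uM final added right after compound; 6 hr 37 C; luciferase read at 30 min RT.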

[5] = qHTS assay to identify small molecule agonists of the retinoic acid receptor (RAR) signaling pathway (AID 1159553); details: C3RL4 RARE luciferase reporter, agonist, 6 h; series mostly up to 73.3 µM; note: potency is the fitted concentration of half-maximal effect
Procedure, shortened: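 Seed C3RL4 reporter cells at 1,000 per well and incubate overnight at 37 C. Add compounds in DMSO, incubate 6 hr. Add luciferase reagent, wait 30 min at room temperature, read luminescence.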

Measured: Potency

CCOC(=O)Nc1cccc(OC(=O)Nc2ccccc2)c1
inactive: [1] | [2] | [3] | [4]
active: [5] 27.3 µM

CN(C)C(=O)Oc1cc(OC(=O)N(C)C)cc(C(O)CNC(C)(C)C)c1 (stereo not given)
inactive: [1] | [2] | [3] | [4] | [5]

ClCOCCl
inactive: [1] | [2] | [3] | [4] | [5]

COc1cc(CC(C)N)cc(OC)c1OC (stereo not given)
inactive: [1] | [2] | [3] | [4] | [5]

CC(C)(N)Cc1ccc(Cl)cc1
inactive: [1] | [2] | [3] | [4] | [5]

CC(C)[C@]12CC(=O)[C@H](C)[C@H]1C2
inactive: [1] | [2] | [3] | [4] | [5]

CCc1ccc(C2CCNCC2)cc1
inactive: [1] | [2] | [3] | [4] | [5]

CCCCCCC1CCOC1=O (stereo not given)
inactive: [1] | [2] | [3] | [4] | [5]

CC1NCCOC1c1ccccc1 (stereo not given)
inactive: [1] | [2] | [3] | [4] | [5]

CCC1(c2cccc(O)c2)CCCCN(C)C1 (stereo not given)
inactive: [1] | [2] | [3] | [4] | [5]

CCSC(=O)Cl
inactive: [1] | [2] | [3] | [4] | [5]

CC[C@H](N)c1ccccc1
inactive: [1] | [2] | [3] | [4] | [5]

CN(C)CCc1c[nH]c2cccc(OP(=O)(O)O)c12
inactive: [1] | [2] | [3] | [4] | [5]

CNC(=O)Oc1cc(C)c(N(C)C)c(C)c1
inactive: [2] | [3] | [4] | [5]
active: [1] 43.7 µM
